Records with an inconclusive call do not appear. Values without a mark were called inactive. The source made the active and inactive calls. The call rests on the fitted dose curve; in most records, active means well fitted cell-killing curve with a large enough effect; inconclusive means small, poorly fitted or top-dose-only effect, or effect the other way; inactive means flat fitted curve, though single readings scatter.

This assay in a line: Compound cytotoxicity measured by an ATP content assay as a counter-screen for lead compounds in human astrocytes. The conditions noted are these: human astrocytes viability, ATP luminescence; series mostly up to 46.1 µM; activity change, negative = cytotoxicity: at the top concentration. The procedure, abridged: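 Human astrocytes seeded 16–20 h beforehand at 37 C, 5% CO2, then exposed to compounds for set times (e.g. 6, 24 or 72 h). ATP content reagent added 1:1, 10 min room temperature; luminescence converted to percent inhibition of viability.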
Background: The purpose of a counterscreen is to sort out artefacts and off-target activity.
As to `CN(C)CCCSc1ccccc1NC(=O)/C=C/c1ccccc1`, the “activity change, negative = cytotoxicity” value is 9.71%.

As for `COc1ccc2nc(NC(=O)Nc3ccccc3)sc2c1`, the Potency is 19.5 µM (active).

As for `O=C(O)CCC(=O)c1ccc(-c2ccccc2)cc1`, the “activity change, negative = cytotoxicity” value is 4.23%.

Take `CC(C(=O)O)c1ccc2c(c1)[nH]c1ccc(Cl)cc12` (centres undefined): the “activity change, negative = cytotoxicity” value was 5.69%.

Turning to `CC1(C)Cc2c(sc(NC(=S)NC(=O)c3ccccc3)c2C(=O)O)CO1`, the “activity change, negative = cytotoxicity” value was 1.95%.

With `O=c1oc2cc(O)ccc2s1`, the “activity change, negative = cytotoxicity” value was -3.03%.

Consider `O=C(c1ccccc1)c1ccc2n1CCC2C(=O)O` (centres undefined), for which the “activity change, negative = cytotoxicity” value is 14.5%.

On to `COc1cccc2c1C(=O)c1c(O)c3c(c(O)c1C2=O)C[C@@](O)(C(=O)CO)C[C@@H]3O[C@H]1C[C@H](N)[C@H](O[C@@H]2CCCCO2)[C@H](C)O1`, for which the “activity change, negative = cytotoxicity” value is -21.9%.

Turning to `CCCCCCCCCCCC(=O)[O][Sn]([CH2]CCC)([CH2]CCC)[O]C(=O)CCCCCCCCCCC`, the “activity change, negative = cytotoxicity” value was 1.27%.

Consider `c1ccc2[nH]c(-c3cscn3)nc2c1`, for which the “activity change, negative = cytotoxicity” value is -24.6%.

As to `O=S(=O)(O)c1ccc2nc(-c3ccccc3)[nH]c2c1`, the “activity change, negative = cytotoxicity” value is -7.27%.

Consider `Nc1nc2ccc([N+](=O)[O-])cc2s1`, for which the “activity change, negative = cytotoxicity” value was 7.77% [at 88.3 µM].

As for `CC(=O)OC(C)OC(=O)C(C)c1ccc(-c2ccccc2)c(F)c1` (centres undefined), the “activity change, negative = cytotoxicity” value is 7.3%.

With `O=C(O)c1ccccc1NCCc1ccccc1`, the “activity change, negative = cytotoxicity” value was 11.8%.

For `CC(=NNC(=S)N1CCC1)c1ccccn1`, the Potency is 17.3 µM (active).

Consider `O=c1c(-c2ccc(O)cc2)coc2cc(OC3O[C@H](CO)[C@H](O)[C@H](O)[C@H]3O)cc(O)c12` (some centres undefined), for which the “activity change, negative = cytotoxicity” value was -29.9%.

As to `C=CCCCCCCCCC(=O)O`, the “activity change, negative = cytotoxicity” value is 3.45%.

Turning to `O=c1c2ccccc2nc2n1CCc1c-2[nH]c2ccccc12`, the “activity change, negative = cytotoxicity” value was -15.3%.

With `O=C(/C=C/c1ccc(O)cc1)c1ccc(O)cc1O`, the “activity change, negative = cytotoxicity” value is 15.3%.

Source of the values: PubChem BioAssay AID1224861 (National Center for Advancing Translational Sciences (NCATS), 2016).
